RORg inh: blocks mouse ROR gamma transcriptional activity; Drosophila S2 Gal4-RORgamma UAS-luciferase reporter, 20 h; Potency, µM (top dose mostly 53.6 µM), for inactives: top-dose activity change, negative = inhibition, actives largely listed as inhibitors; P51450; AID 2551; hit rate 5.4% among 310,000; note: nearly all actives have a fitted effect of over 60% in size
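Read-out: Photinus luciferase luminescence; inhibitors lower reporter signal. Insect Schneider cells with Gal4-ROR gamma fusion under metallothionein promoter, UAS reporter; 700 uM final copper sulfate induction, 20 hr, ambient temperature.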
VP16 counter: inhibits Gal4-VP16 luciferase reporter, ROR gamma counter-screen; Drosophila S2 Gal4-VP16 UAS-luciferase, luminescence, 20 h; Potency, µM (doses to about 53.6 µM), for the others: at the top dose activity, negative = inhibition, hits mostly inhibitors; hit rate 3.5% among 310,000; AID 2546;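 note: Gal4-VP16 expression switched on by copper sulfate through the metallothionein promoter; nearly all actives have a fitted effect of over 50% in size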
12-LOX inh: ALOX12 (human) lipoxygenase inhibition | P18054 | purified 12hLO, xylenol orange hydroperoxide absorbance | Potency, µM (doses to about 108 µM), for the others: at the top dose activity change, negative = inhibition, most hits filed as inhibitors | hit rate 1.1% among 580,000
Target sequence (P18054 whole entry, looked up): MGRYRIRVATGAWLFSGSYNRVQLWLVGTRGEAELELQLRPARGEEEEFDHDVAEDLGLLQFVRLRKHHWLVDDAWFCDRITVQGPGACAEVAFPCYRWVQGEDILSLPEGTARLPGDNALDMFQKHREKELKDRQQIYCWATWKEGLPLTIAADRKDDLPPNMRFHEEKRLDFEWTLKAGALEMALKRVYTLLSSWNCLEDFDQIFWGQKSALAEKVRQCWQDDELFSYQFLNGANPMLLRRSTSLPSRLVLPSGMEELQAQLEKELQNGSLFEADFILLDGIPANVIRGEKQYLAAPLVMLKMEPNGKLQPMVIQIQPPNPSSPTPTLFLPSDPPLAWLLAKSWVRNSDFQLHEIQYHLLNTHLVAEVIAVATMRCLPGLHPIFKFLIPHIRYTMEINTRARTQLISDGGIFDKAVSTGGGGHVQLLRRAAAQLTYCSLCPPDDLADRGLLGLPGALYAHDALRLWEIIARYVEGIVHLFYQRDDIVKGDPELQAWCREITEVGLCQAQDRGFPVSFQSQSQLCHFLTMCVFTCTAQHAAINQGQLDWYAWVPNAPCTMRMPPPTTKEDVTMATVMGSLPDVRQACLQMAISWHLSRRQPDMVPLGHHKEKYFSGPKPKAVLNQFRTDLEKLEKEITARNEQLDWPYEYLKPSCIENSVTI
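Hydroperoxide product was detected by ferrous iron/xylenol orange as the 573 to 405 nm absorbance ratio. Arachidonic acid at 40 uM (final) was turned over for 30 min at room temperature by 150 nM human 12hLO, pH 7.0 Hepes buffer, after 15 min compound preincubation.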
ELG1 repair inh: inhibitors of ELG1-dependent DNA repair in HEK293T cells; hit rate 2.3% among 330,000; Potency, µM (titrated, usually from 46.1 µM), inactives show at the highest dose activity change, negative = inhibition, actives largely listed as inhibitors; HEK293T ELG1-luciferase reporter, luminescence, 16 h; DNA damage induced by 5-fluorouridine; AID 504467; note: nearly all actives have a fitted effect of over 55% in size
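In this reporter screen, reduction of luminescence relative to DMSO vehicle indicated activity. Compounds and 5-fluorouridine were added together to 2,000 cells per well, incubated for 16 hr at 37 °C, then developed with ONE-Glo.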
DT40 TDP1 no CPT: qHTS for Inhibitors of human tyrosyl-DNA phosphodiesterase 1 (TDP1): qHTS in cells in absence of CPT; Potency, µM (titrated, usually from 46.2 µM), inactives show top-dose activity change, negative = growth inhibition, hits mostly inhibitors; DT40 Tdp1-/- hTDP1 cells, no CPT, ATP luminescence, 48 h; AID 686978, 2013; hit rate 15% among 420,000; note: nearly all actives have a fitted effect of over 55% in size
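Chicken DT40 Tdp1-/- cells complemented with human TDP1, screened without camptothecin (DMSO vehicle only), 400 cells/well. Compounds pin-transferred, cells incubated at 37 °C for at least 48 hr. Growth read as ATP-dependent luminescence (CellTiter-Glo, 30 min at RT).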
TDP1 cell CPT: DT40-hTDP1 cell growth loss with CPT. chicken DT40 Tdp1-/-;hTDP1 cells + 20 nM CPT, ATP luminescence, 48 h. Potency, µM (titrated, usually from 46.2 µM), for inactives: top-dose activity change, negative = growth inhibition, hits mostly inhibitors. hit rate 12% among 420,000; note: nearly all actives have a fitted effect of over 55% in size
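Chicken DT40 Tdp1-/- cells stably complemented with human TDP1 were seeded at 400 cells/well in medium containing 20 nM camptothecin, exposed to pin-transferred compounds, and grown at 37 °C for at least 48 hr. Viability was read as ATP luminescence.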
Numbers without * were called inactive; ? = inconclusive; / = no result given; [ ] = remark or other dose. An excerpt weighted towards active compounds, which were near 15% of everything screened. Calls come from the whole dose curve; as a rule, active = well fitted curve in the direction sought with a large enough effect; inconclusive = small, poorly fitted or top-dose-only effect, or another doubt; inactive = no such curve, though single readings can be large; an effect the other way counts as inactive or inconclusive. % is set by controls: 0 for no effect and ±100 for the full control effect; potency is the fitted concentration of half-maximal effect.

SMILES | RORg inh | VP16 counter | 12-LOX inh | ELG1 repair inh | DT40 TDP1 no CPT | TDP1 cell CPT
O=C(Nc1ccc2c(c1)OCO2)c1cc(C2CCCCN2S(=O)(=O)c2ccccc2)on1 (centres undefined) | / | / | 5% | / | ? | 16µM*
CC(C)(C)c1ccc(C(=O)N2CCCCCC2=O)cc1 | ? | 2.2µM* | 0% | ? | -10% | -12%
O=C(OCc1cccc(Cl)c1)c1cc(Cl)c[nH]1 | / | / | -20% | / | / | /
O=C(CSc1nnc(COc2ccccc2)o1)N1CCOCC1 | 0.11µM* | -5% | -1% | 14% | -17% | -11%
Cc1ccc(C2=NC3(CCN(C(=O)Cc4cccs4)CC3)ON2)cc1 | / | / | -8% | / | / | /
COc1ccc(/C=C/C(=O)c2cc3c(cc2N)OCO3)cc1 | -2% | 4% | 35µM* | ? | 23µM* | ?
Brc1ccc2[nH]c3c(c2c1)CCCC3=NCc1ccccc1 | / | / | -3% | / | / | /
CC1CCCN(C(=S)Nc2ccc(F)cc2)C1 (centres undefined) | 8.9µM* | 1%[10 µM] | -7% | -14% | -12% | 16%
Cc1cnc(C)c(-c2cccc3c2OC(CNC(=O)C2(c4ccc(Cl)cc4)CC2)C3)n1 (centres undefined) | / | / | 9% | / | 21µM* | -14%[9.04 µM]
CCOC(=O)Nc1ccc2c3c(cccc13)-c1ccccc1-2 | / | / | -16% | / | 21µM* | 18µM*
S=c1nc[nH]c2c1[nH]c1ccccc12 | 11µM* | 0%[0.365 µM] | ? | 18% | -10% | -9%
CCOC(CNC(=O)c1ccc2nc(N3CCC(C)CC3)sc2c1)OCC | 0% | 6% | 0% | ? | ? | ?
COc1ccccc1N(Cc1cc2cccc(C)c2[nH]c1=O)C(=O)c1cccc(Cl)c1 | / | / | -6% | / | 21µM* | 13µM*
CN1CCN(CCCc2ccccc2)CC1 | / | / | -18% | / | / | /
COC(=O)c1ccc(COc2ccc3c(=O)c(-c4ccc(OC)cc4)c(C)oc3c2)cc1 | / | / | 1% | / | / | /
O=C(N/N=C/c1cc([N+](=O)[O-])cc([N+](=O)[O-])c1O)/C(=C\c1cccs1)NC(=O)c1ccccc1 | 11µM* | ? | 16µM* | 9% | 5% | -2%
CCc1ccc(/C=C2/SC(=S)N(CCC(=O)Nc3cccc(C(=O)O)c3)C2=O)cc1 | ? | -17% | 15% | ? | 23% | 0%
Cn1c(-c2ccc(F)cc2)cnc1NCc1ccccc1 | -31% | -1% | ? | 18% | ? | ?
CN(C)c1ccc(-c2ccc3ncnc(N(C)Cc4ccco4)c3c2)cc1 | 4% | 7% | -6% | / | 2.6µM* | 4.1µM*
Clc1cccc(-n2cc(-c3ccccc3)c3c(N4CCCCC4)ncnc32)c1 | / | / | ? | / | 23µM* | 16µM*
Cn1ccc2c(C(=O)NCCc3cnc[nH]3)nc(-c3cnn(Cc4ccccc4)c3)cc21 | / | / | 82%[176 µM] | / | / | /
CCC(C)[C@H](NC(=O)[C@@H]1Cc2ccccc2CN1)C(=O)NC1CCCC1 (some centres undefined) | / | / | 11% | / | / | /
C[C@H]1CN([C@@H](C)CO)C(=O)c2cccc(NC(=O)Nc3ccc(F)cc3)c2O[C@@H]1CN(C)Cc1ccc(C(=O)O)cc1 | / | / | 0% | ? | 6% | 4%
CCOC(C)C(=O)NCCc1cccs1 (centres undefined) | / | / | -2% | / | / | /
CC(C)c1nc2sc3c(=O)[nH]cnc3c2c2c1CCC2 | 33% | -9% | -7% | 6% | -30% | 17%
SMILES | RORg inh | VP16 counter | 12-LOX inh | ELG1 repair inh | DT40 TDP1 no CPT | TDP1 cell CPT
O=C1CCC2(CCN(C/C=C/c3ccccc3)CC2)CN1CCCn1ccnc1 | / | / | 56% | / | / | /
Cc1cc(C)cc(C(N)=Nc2cccc(C#N)c2)c1 | 25% | 12% | -2% | 27% | ? | 10%
COc1ccc(C)cc1NS(=O)(=O)c1cc(Br)cc2c1N(C(C)=O)C(C)C2 (centres undefined) | / | / | -1% | / | 18µM* | ?
COc1ccccc1CNc1nc2ccccc2c2nc(-c3cccc(C)c3)nn12 | / | / | 15% | / | -9% | -14%
O=C(NC1CC1)C(Sc1ccc2ccccc2c1)c1ccc(F)cc1 (centres undefined) | / | / | -59% | / | / | /
CC(=O)N1CCc2c(sc3c2c(=O)n(Cc2ccccc2)c(=O)n3Cc2cc(C)ccc2C)C1 | / | / | -29% | / | 21µM* | 16µM*
O=C(NCc1noc2ccccc12)Nc1ccc(F)cc1F | / | / | -21% | / | -69% | 16µM*
O=C(CCS(=O)(=O)Cc1ccccc1)N1CCN(c2ccc([N+](=O)[O-])cc2)CC1 | 24% | -12% | -27% | ? | ? | ?
Cc1nc2c(c(C)nn2-c2ccccc2)c(C)c1CCC(=O)NCc1ccccc1 | / | / | -13% | / | ? | ?
Cc1ccc(S(=O)(=O)N(Cc2cc3ccc(C)cc3[nH]c2=O)c2ccccc2)cc1 | -4% | 8% | -4% | 9% | ? | ?
COc1ccc(-c2cn3c(C)c(C(=O)N4CCc5ccccc5C4)sc3n2)cc1 | -11% | -2% | / | ? | 21µM* | 18µM*
C[C@H](CO)NC(=O)[C@H](C)[C@H]1C[C@]1(C)[C@H](NC(=O)OCc1ccccc1)c1ccccc1 | -4% | 13% | 11% | 0% | ? | ?
O=C(Cc1ccc(OCC2CCCCC2)cc1)NO | / | / | / | / | 11µM* | 10µM*
COC/C=C/C1=CC2=CC(=O)C(C)(OC(=O)C3CCCC3)C(=O)C2=CO1 (centres undefined) | -11% | -10% | 22µM* | 5% | ? | ?
O=C(O)COc1ccccc1/C=N/NC(=O)c1cc(-c2ccccc2)nc2ccccc12 | 0% | 0% | -83% | 3% | -28% | -27%
CN(Cc1nc(-c2ccc(Cl)cc2)no1)C(=O)c1ccco1 | 35% | -10% | -19% | -6% | ? | -26%
CN1[C@@H](CCC(=O)N2CCC(O)CC2)CNC(=O)[C@@H]2[C@H]1CCN2Cc1nc2ccccc2n1C | / | / | 8% | / | / | /
CS(=O)(=O)N(CC(=O)Nc1ccc(Br)cc1)C1CCCCC1 | -3% | -7% | 0% | -11% | 23µM* | ?
COC(=O)C1=C(C)NC(=O)/C1=C\c1cc(C)n(-c2cc(C)cc(C)c2)c1C | -15% | 8% | 40µM* | ? | ? | ?
COC(=O)[C@@]12CCCN1[C@H](c1ccc(-c3ccc(OC)cc3)cc1)[C@@H]1C(=O)N(C)C(=O)[C@@H]12 | / | / | -15% | -29% | 21µM* | 18µM*
